# Experimental data: PubChem BioAssay AID2685 (National Center for Advancing Translational Sciences (NCATS), 2010)
# Out of some 320,000 compounds screened, about 2,100 (0.66%) were called active. Another 53% or so got no clear call; they are omitted. Calls come from the whole dose curve; as a rule, active = well fitted inhibition curve with a large enough effect in the signal ratio, with a control signal flat (not every such curve was filed as active); inconclusive = small, poorly fitted or top-dose-only effect, or effect the other way, or a change in a side signal; inactive = flat fitted curve, though single readings scatter; the % refers to the signal ratio. For the sample, actives were picked, then their nearest neighbours and some compounds at random.
# Assay: qHTS Assay for Lipid Storage Modulators in Drosophila S3 Cells;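 for cell number change: cells counted by Cell Tracker Red CMTPX staining in the red channel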; for lipid storage change, negative = inhibition: % is set by controls: 0 for no effect and ±100 for the full control effect
# Conditions: BODIPY lipid droplet fluorescence, 18-24 h, cells fed with added oleic acid; cell number change: measured here: cell count max response; series mostly up to 46.1 µM
# How it was run: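 Drosophila S3 cells loaded with oleic acid (400 uM, as added) and compounds at several concentrations; lipid droplets imaged by 488-nm laser-scanning cytometry, 500–530 nm intensity and object ratio to cell channel. Percent activity normalized to 20 uM Triacsin C.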
# Potency is the fitted concentration of half-maximal effect.
Structure (SMILES),Potency,cell number change [%],"lipid storage change, negative = inhibition",outcome
COc1ccc(CCNC(=O)C2CCN(C(=O)c3ccc(Br)cc3)CC2)cc1,5.8 µM (active),-9.49,,
COc1cccc(C(=O)COc2cccc(NC(=O)c3cccc([N+](=O)[O-])c3)c2)c1,18.4 µM (active),20,,
COc1ccc(NC(=O)C2C3C=CC4(O3)C2C(=O)N(CCN2CCCCC2)C4C(=O)NC2CCCC(C)C2C)cc1 (stereo unspecified),0.92 µM (active),27,,
C/C(=N\NC(=O)c1c(C)nc2ccccn12)c1ccc(O)cc1O,5.8 µM (active),6.25,,
Cc1ccccc1N1C(=O)C(Cl)=C(N2CCCCCC2)C1=O,inactive,-0.204,,
CCc1noc(C)c1C(=O)Nc1ccc(F)c(F)c1F,inactive,-3.41,,
Cc1ccc(-n2c(C)cc(/C=N/NC(=O)c3ccncc3)c2C)cc1,inactive,,,
Cc1ccccc1CN(C)C(C)C(=O)NCc1ccccc1 (stereo unspecified),inactive,16.8,,
C/C(=N\NC(=O)c1cccc([N+](=O)[O-])c1)c1cccc(NC(=O)C2CC2)c1,inactive,-1.94,,
COc1cc(NS(=O)(=O)c2ccc(N/C=C\C(=O)c3ccc(F)cc3)cc2)nc(OC)n1,inactive,2.61,,
Cn1c(SCc2ccccn2)nc2c1c(=O)[nH]c(=O)n2C,2.59 µM (active),0.681,,
CCOc1ccc(N(CC(=O)NC2CC3CCC2C3)S(=O)(=O)c2ccccc2)cc1 (stereo unspecified),inactive,16.1,,
Nc1nc(CN2CCc3ccccc3C2)nc(Nc2ccccc2)n1,inactive,,,
COc1ccc2[nH]cc(CCNC(=O)CCC3CCCCC3)c2c1,16.4 µM (active),-11.7,,
COCC(C)N1CCC(n2nccc2NC(=O)c2ccc3c(c2)OCO3)CC1 (stereo unspecified),inactive,11.7,,
CCN1CCN(Cc2c(C(=O)N/N=C(\C)c3ccc(Cl)c(Cl)c3)nnn2-c2nonc2N)CC1,inactive,-0.855,,
O=C(NCCOc1nc(N2CCOCC2)nc(N2CCOCC2)n1)Nc1ccccc1,inactive,-14.8,,
Cc1cccc(NC(=O)CSc2nc3ccccc3nc2N2CC(C)OC(C)C2)c1 (stereo unspecified),inactive,8.93,,
Cc1ccc(Cn2c(=N)c(C(=O)NCCN3CCOCC3)cc3c(=O)n4ccccc4nc32)cc1,inactive,21.5,,
CN(CCCC1CCCC1)C(=O)c1cc(COc2ccc(F)cc2F)on1,inactive,15.8,,
CCOC(=O)C(N)CSC1CC(=O)N(c2ccc(OCC)cc2)C1=O (stereo unspecified),inactive,8.77,,
O=C(CSC1=NS(=O)(=O)c2cc(F)ccc2N1)Nc1ccccc1F,,,,inactive [at 0.0737 µM]
CC(=O)Nc1cccc(NC(=O)C(C)N2c3cccc4cccc(c34)S2(=O)=O)c1 (stereo unspecified),inactive,20.8,,
Cc1ccccc1S(=O)Cc1ccc(C(=O)NCCCN2CCCCC2)o1 (stereo unspecified),4.11 µM (active),-18.3,,
CN(C)S(=O)(=O)N1CCC(Oc2cccc(C(=O)NC3CCCCCC3)c2)CC1,inactive,,,
Cc1ccccc1C(=O)NC1CCN(CC(=O)NCc2ccccc2)CC1,inactive,13.5,,

Structure (SMILES),Potency,cell number change [%],"lipid storage change, negative = inhibition",outcome
O=C(Nc1cc(Cl)ccc1-n1cncn1)c1ccc([N+](=O)[O-])o1,inactive,8.28,,
CCOc1ccccc1N1CC(C(=O)N2CCOCC2)CC1=O (stereo unspecified),inactive,13.3,,
Cc1cc(Cn2nc(C(=O)NCc3cccc(Br)c3)cc2-c2ccccc2)on1,13 µM (active),16.4,,
CCCn1c(=O)c2sccc2n2c(CCCC(=O)NCc3ccco3)nnc12,29.1 µM (active),-3.77,,
COC(=O)CC1C(=O)NC2CCCCC2N1C(=O)c1ccccc1 (stereo unspecified),inactive,-6.42,,
O=C(Nc1ccc(S(=O)(=O)N2CCOCC2)cc1)c1ccco1,inactive,,,
CCN(C(=O)COC(=O)c1cnc(C)cn1)C1CCCCC1,inactive,18.1,,
COc1cc2c(cc1OC)CN(C(=O)Nc1ccccc1)CC2,inactive,6.01,,
Cc1cccc(NC(=S)NN2CCN(C)CC2)c1C,inactive,19.2,,
COCCOC(=O)c1c(NC(=O)COC(=O)Cc2cccc(OC)c2)sc(C(N)=O)c1C,6.51 µM (active),,,
CCN1CCc2c(sc(NC(=O)c3ccc(S(=O)(=O)N(C)CC4CCCO4)cc3)c2C(N)=O)C1 (stereo unspecified),2.91 µM (active),-26.3,,
O=C(NC12CC3CC(CC(C3)C1)C2)c1ccc(Br)o1,inactive,-22.8,,
NC(=O)CCC(=O)N1CCCC(C(=O)c2ccc3c4c(cccc24)CC3)C1 (stereo unspecified),inactive,12.7,,
CC1(C)N=C(/C=N/O)C=[N+]1[O-],6.51 µM (active),-9.07,,
Cc1cc(-c2nnc(CCC(=O)N(C)CCc3ccccc3)o2)no1,inactive,4.46,,
Cc1ccc(OCC(=O)Nc2ccccc2C(=O)N2CCCCC2)cc1,inactive,24.3,,
CCC1CCCCN1CCCNC(=O)c1ccc2c(c1)NC(=O)CS2 (stereo unspecified),inactive,20.8,,
Cc1cc(N2CCOCC2)nc2cc(O)ccc12,inactive,-2.46,,
CCn1c(=Nc2ccc(N3CCOCC3)cc2)ccc2ccccc21,9.2 µM (active),-184,,
COC(=O)CCN(c1ccccc1)S(=O)(=O)c1cc(-c2cc(C)no2)ccc1OC,inactive,,,
Cc1occc1C(=O)N1CCN(S(C)(=O)=O)CC1,inactive,15.2,,
O=C1Nc2ccccc2N(O)N1c1cc(-c2cccc(Cl)c2)no1,inactive,,,
CC1CCCN(C(=O)CNC(=O)c2sc3ccccc3c2Cl)C1 (stereo unspecified),,11.4,0.306% [at 0.0737 µM] (inactive),
CCc1ccc(C(=O)NNC(=O)c2ccc(OCC(=O)N3CCOCC3)c(OC)c2)cc1,inactive,-13.6,,
CCOc1cc(/C=C2\COc3ccccc3C2=O)cc(Br)c1OCC(=O)N(C)C,inactive,21.8,,
Cc1cccc(N2CC(C(=O)Nc3nnc(SCc4cccnc4)s3)CC2=O)c1 (stereo unspecified),inactive,0.463,,

Structure (SMILES),Potency,cell number change [%],"lipid storage change, negative = inhibition",outcome
Cc1ccccc1C(=O)NC1CCN(Cc2nnnn2C(C)(C)C)CC1,inactive,,,
CCOC(=O)C1(Cc2cccc(Cl)c2)CCCN(C(=O)c2cc(C)on2)C1 (stereo unspecified),inactive,6.36,,
CNC(=O)C(=O)Nc1cc2c3c(c1)CCC(=O)N3CCC2,inactive,-5.6,,
O=C(CCNC(=O)N1CC(=O)Nc2ccccc21)Nc1ccc(Br)cc1F,inactive,-22.5,,
CN(Cc1cccc(F)c1)C(=O)c1cc(S(=O)(=O)N2CCOCC2)ccc1N1CCCC1,inactive,-6.74,,
CSc1ccc(S(=O)(=O)NC2CC2)cc1,inactive,1.23,,
O=C(O)CSc1nc2sc3c(c2c(=O)n1-c1ccccc1)CCC3,inactive,10.3,,
C=CCn1c(=S)[nH]c2cc(C(=O)NCCc3ccc(S(N)(=O)=O)cc3)ccc2c1=O,inactive,16.5,,
COc1ccc(OC)c(NC(=O)CCCNC(=O)Cn2cnc3sc(C)c(C)c3c2=O)c1,3.66 µM (active),10.8,,
CC(=O)c1ccc(NC(=S)N2CCC(Cc3ccccc3)CC2)cc1,inactive,-2.62,,
COc1ccccc1N1CCN(C(=O)C(=O)c2cn(CC(=O)N3CCCCCC3)c3ccccc23)CC1,11.6 µM (active),-23.8,,
O=C(N/N=C/c1ccccc1C(=O)O)c1cccc(S(=O)(=O)N2CCOCC2)c1,inactive,10.2,,
CCn1cc([N+](=O)[O-])c(C(=O)Nc2nc(-c3ccc(C)c(C)c3)c(C)s2)n1,inactive,-14.3,,
Cc1nn(Cc2ccc(Cl)cc2)c(C)c1NC(=O)C(c1ccccc1)c1ccccc1,23.1 µM (active),-18.5,,
COCCN(C(=O)c1ccccc1)c1nc(-c2ccc(OC)cc2)cs1,inactive,-13.2,,
O=C(O)c1cc2[nH]c3c(c2cc1Cl)CCCC3,4.11 µM (active),-7.3,,
O=S(=O)(Nc1ccc2cn[nH]c2c1)c1ccc(Cl)cc1,inactive,,,
O=C(OCC(=O)N(C1CCCCC1)C1CCCCC1)c1ccc(O)cc1,inactive,3.31,,
N#C/C(=C/c1ccccc1[N+](=O)[O-])c1nnc2n1CCCCC2,inactive,5.26,,
CC(C(=O)Nc1ccc2nccnc2c1)N1C(=O)C2C3C=CC(C3)C2C1=O (stereo unspecified),inactive,0.122,,
CCC(C)n1[nH]c(=O)cc1N (stereo unspecified),inactive,5.9,,
Cc1onc(-c2ccccc2Cl)c1C(=O)NCc1ccc(N2CCCC2=O)cc1,inactive,-1.75,,
O=C(O)CCCC(=O)Nc1ccccc1C(=O)N1CCCC1,4.61 µM (active),0.517,,
CC(=O)NCC(=O)NC1CCCc2c1cnn2-c1ccc(C(C)(C)C)cc1 (stereo unspecified),inactive,,,
Cc1cc(C)n2c(SCCO)nnc2n1,inactive,8.77,,
O=C(Nc1ccc(F)cc1)C1CCCN(S(=O)(=O)c2ccc3[nH]c(=O)ccc3c2)C1 (stereo unspecified),inactive,23.9,,

Structure (SMILES),Potency,cell number change [%],"lipid storage change, negative = inhibition",outcome
O=C(Nc1ccon1)c1cc2ccccc2oc1=O,inactive,11.7,,
O=C(Nc1cccc(NC(=O)c2ccco2)c1)c1ccc([N+](=O)[O-])cc1,inactive,3.56,,
Cc1cc(C)c(C)c(S(=O)(=O)N[C@@H](C)C(=O)OCC(N)=O)c1C,inactive,-24.5,,
O=C(CSc1nncs1)Nc1ccc(N2CCCCC2)cc1,inactive,-24,,
Cc1ccc(Cn2nnc3c(=O)[nH]c(C4CCN(S(=O)(=O)c5ccccc5)CC4)nc32)cc1,inactive,,,
COc1ccc(S(=O)(=O)N(C)c2ccc(C(=O)N3CCCC3)cc2)cc1,inactive,18.3,,
Cc1ccc(S(=O)(=O)N2CCCCC2CCNC(=O)C(=O)NC2CCCC2)cc1 (stereo unspecified),0.184 µM (active),-16.3,,
O=C(NCCCN1CCOCC1)c1ccc2ccccc2c1,,,,inactive [at 0.0737 µM]
COC(=O)c1ccc2c(c1)C(C)(C)C(/C=C/c1ccc(O)cc1)=[N+]2C,5.17 µM (active),1,,
CN1CCN(CCCNC(=S)Nc2ccc(F)c(Cl)c2)CC1,inactive,,,
COc1ccc(NC(=O)c2cccc(NC(=O)c3ccccc3)c2)c(OC)c1,inactive,-2.85,,
Cc1csc(NC(=O)c2ccccc2)n1,inactive,23.7,,
CCOCCCNc1nc(-c2ccccc2)nc2ccccc12,4.61 µM (active),9.97,,
COc1ccccc1/C=C/c1onc(C)c1S(=O)(=O)N1CCC(C(=O)NC2CCCCCC2)CC1,inactive,-0.659,,
CC(C(=O)NCC1(c2ccccc2)CCCC1)N1CCOCC1 (stereo unspecified),inactive,9.07,,
CC(=O)Nc1ccc(C(=O)NC(CC(=O)O)c2ccc(Cl)cc2)cc1 (stereo unspecified),20.6 µM (active),-19.4,,
N#Cc1cc2c(nc1Cl)CCC2,inactive,0.397,,
Cc1nn(Cc2ccc(C(=O)O)o2)c(C)c1[N+](=O)[O-],inactive,19.3,,
COc1cc(NC(=O)CCc2nnc3ccc(N4CCN(c5cccc(OC)c5)CC4)nn23)cc(OC)c1,inactive,-21.5,,
NC(=O)c1c(NC(=O)c2ccccc2F)sc2c1CCCC2,1.64 µM (active),-10.7,,
Cc1ccc(NC(=O)C(C)SCC(=O)Nc2ccc(F)cc2)cc1S(=O)(=O)N1CCOCC1 (stereo unspecified),inactive,,,
O=C(COc1ccccc1Cl)Nc1ccc(S(=O)(=O)N2CCOCC2)cc1,inactive,-11.3,,
CCOC(=O)N1CCN(C(=O)c2ccc3c(=O)n(CCc4ccccc4)c(=O)[nH]c3c2)CC1,inactive,,,
